According to the supplement of paper PMC11732987, “Enantioselective OTUD7B fragment discovery through chemoproteomics screening and high-throughput optimisation” (Communications Chemistry, 2025):

How the values were obtained:
Experiment in all cases: log2 ratio of Biotin-Ahx-Ub-VS probe labelling (fragment/DMSO); higher = less target engagement (more negative = stronger competition), active = hit call of the paper (q ≤ 0.05, log2 ratio ≤ -1)
Conditions in all cases: compound concentration: 200 uM; treatment time: 3 h
[1] = target: USP9X (UniProt Q93008)
Procedure, shortened: (§1)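 In triplicate, 495 µg of HEK293T lysate per sample was incubated with fragment at 200 µM or vehicle for 3 h. Biotin-Ahx-Ub-VS was then added to 0.5 µM final for 1 h, and labelled DUBs were captured with NeutrAvidin, digested with LysC and trypsin, and measured by diaPASEF LC-MS/MS. Data are average log2 fragment/vehicle ratios by unpaired t-test from global-median-normalised Spectronaut label-free quantities, restricted to proteins with ≥2 unique peptides.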

[2] = target: UniProt O00487
Procedure, shortened: as §1

[3] = target: UniProt O00507
Procedure, shortened: as §1

[4] = target: UniProt P51784
Procedure, shortened: as §1

[5] = target: T1, UniProt Q5T2D3
T1 sequence (whole entry): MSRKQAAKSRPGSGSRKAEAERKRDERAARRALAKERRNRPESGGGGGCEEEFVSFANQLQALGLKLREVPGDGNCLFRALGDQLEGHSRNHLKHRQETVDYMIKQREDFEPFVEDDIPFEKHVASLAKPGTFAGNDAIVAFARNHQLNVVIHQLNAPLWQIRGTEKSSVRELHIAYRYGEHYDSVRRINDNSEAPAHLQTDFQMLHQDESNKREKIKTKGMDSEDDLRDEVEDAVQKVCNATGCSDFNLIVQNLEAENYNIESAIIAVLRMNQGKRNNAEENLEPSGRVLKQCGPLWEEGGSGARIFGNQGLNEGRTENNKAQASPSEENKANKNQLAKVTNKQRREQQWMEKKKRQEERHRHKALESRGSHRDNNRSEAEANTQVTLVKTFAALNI
Procedure, shortened: as §1

[6] = target: T2, UniProt Q8TE49
T2 sequence (whole entry): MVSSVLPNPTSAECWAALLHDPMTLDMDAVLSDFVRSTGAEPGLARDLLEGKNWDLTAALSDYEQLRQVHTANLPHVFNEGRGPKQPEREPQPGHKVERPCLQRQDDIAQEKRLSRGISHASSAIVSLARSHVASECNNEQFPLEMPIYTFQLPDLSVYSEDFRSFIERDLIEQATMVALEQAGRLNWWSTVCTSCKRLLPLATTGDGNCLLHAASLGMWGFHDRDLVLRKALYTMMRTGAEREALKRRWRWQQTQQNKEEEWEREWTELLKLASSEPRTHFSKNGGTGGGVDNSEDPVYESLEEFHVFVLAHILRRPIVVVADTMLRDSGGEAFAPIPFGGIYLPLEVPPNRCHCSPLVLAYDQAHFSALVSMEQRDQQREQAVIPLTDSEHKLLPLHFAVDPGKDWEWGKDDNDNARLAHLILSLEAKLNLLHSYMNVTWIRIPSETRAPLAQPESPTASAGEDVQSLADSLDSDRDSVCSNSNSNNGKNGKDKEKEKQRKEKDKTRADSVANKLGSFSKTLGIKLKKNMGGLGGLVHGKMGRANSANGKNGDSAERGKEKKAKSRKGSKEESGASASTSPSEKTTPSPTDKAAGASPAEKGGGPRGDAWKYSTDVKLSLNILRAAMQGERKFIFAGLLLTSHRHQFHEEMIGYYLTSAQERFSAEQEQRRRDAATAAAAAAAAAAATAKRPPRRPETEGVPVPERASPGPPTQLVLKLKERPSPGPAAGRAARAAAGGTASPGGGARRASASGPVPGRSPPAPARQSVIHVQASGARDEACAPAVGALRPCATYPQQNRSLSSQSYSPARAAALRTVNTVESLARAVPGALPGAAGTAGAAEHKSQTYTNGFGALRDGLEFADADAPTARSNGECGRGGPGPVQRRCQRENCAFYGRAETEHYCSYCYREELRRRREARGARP
Procedure, shortened: as §1

[7] = target: T3, UniProt Q9P2H5
T3 sequence (whole entry): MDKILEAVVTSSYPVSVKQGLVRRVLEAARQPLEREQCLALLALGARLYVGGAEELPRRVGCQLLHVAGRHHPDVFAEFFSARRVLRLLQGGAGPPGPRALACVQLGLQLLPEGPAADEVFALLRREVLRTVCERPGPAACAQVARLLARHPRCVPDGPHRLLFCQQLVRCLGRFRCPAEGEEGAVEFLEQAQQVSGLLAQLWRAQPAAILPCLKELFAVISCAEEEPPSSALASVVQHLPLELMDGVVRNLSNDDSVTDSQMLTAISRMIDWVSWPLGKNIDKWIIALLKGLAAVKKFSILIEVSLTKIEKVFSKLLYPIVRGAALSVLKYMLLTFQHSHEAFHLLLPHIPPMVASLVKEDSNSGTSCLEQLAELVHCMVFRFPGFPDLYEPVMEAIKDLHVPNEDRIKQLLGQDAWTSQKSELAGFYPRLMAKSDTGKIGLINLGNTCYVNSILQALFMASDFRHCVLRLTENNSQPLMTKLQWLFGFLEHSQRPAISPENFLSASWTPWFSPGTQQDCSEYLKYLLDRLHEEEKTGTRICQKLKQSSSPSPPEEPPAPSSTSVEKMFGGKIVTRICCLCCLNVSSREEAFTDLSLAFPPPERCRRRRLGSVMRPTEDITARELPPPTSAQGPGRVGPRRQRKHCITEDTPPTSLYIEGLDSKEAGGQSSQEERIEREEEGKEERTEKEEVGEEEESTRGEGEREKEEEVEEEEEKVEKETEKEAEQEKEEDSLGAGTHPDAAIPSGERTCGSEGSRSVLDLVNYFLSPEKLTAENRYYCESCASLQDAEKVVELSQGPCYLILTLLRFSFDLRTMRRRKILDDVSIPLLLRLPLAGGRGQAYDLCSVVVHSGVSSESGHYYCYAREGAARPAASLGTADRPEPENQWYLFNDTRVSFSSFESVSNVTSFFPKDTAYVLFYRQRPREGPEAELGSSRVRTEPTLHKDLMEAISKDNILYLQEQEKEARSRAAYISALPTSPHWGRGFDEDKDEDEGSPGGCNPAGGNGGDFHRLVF
Procedure, shortened: as §1

[8] = target: T4, UniProt Q9UGI0
T4 sequence (whole entry): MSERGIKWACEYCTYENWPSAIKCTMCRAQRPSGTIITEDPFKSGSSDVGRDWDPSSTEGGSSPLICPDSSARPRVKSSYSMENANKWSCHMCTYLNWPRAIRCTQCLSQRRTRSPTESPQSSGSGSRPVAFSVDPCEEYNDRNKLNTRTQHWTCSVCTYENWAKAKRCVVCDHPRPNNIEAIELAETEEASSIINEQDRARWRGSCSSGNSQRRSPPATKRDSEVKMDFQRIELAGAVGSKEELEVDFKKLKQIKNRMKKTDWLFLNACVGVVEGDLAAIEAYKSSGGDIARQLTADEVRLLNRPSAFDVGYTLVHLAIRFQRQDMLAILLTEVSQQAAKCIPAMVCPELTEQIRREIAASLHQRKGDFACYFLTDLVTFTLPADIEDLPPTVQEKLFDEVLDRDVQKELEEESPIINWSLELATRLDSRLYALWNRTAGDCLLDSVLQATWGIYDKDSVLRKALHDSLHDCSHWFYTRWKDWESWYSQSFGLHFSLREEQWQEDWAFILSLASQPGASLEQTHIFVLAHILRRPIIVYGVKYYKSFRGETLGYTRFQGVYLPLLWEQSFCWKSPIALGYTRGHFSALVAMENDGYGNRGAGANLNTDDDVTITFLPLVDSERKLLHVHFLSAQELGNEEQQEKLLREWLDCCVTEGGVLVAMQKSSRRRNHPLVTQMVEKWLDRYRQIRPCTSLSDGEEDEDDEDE
Procedure, shortened: as §1

[9] = target: T5, YOD1 (UniProt Q5VVQ6)
T5 sequence (whole entry): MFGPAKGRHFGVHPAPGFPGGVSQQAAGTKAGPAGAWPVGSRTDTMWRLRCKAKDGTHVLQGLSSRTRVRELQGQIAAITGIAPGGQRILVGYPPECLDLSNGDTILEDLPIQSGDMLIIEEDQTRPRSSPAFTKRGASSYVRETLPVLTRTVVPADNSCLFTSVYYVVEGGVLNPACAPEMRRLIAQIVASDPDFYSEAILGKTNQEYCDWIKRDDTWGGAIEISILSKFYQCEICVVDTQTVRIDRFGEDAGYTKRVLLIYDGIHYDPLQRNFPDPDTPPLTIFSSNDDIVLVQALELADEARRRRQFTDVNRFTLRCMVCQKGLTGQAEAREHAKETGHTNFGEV
Procedure, shortened: as §1

Measured: log2 ratio of Biotin-Ahx-Ub-VS probe labelling

Sequence of USP9X (Q93008 whole entry, the tested form may be a part): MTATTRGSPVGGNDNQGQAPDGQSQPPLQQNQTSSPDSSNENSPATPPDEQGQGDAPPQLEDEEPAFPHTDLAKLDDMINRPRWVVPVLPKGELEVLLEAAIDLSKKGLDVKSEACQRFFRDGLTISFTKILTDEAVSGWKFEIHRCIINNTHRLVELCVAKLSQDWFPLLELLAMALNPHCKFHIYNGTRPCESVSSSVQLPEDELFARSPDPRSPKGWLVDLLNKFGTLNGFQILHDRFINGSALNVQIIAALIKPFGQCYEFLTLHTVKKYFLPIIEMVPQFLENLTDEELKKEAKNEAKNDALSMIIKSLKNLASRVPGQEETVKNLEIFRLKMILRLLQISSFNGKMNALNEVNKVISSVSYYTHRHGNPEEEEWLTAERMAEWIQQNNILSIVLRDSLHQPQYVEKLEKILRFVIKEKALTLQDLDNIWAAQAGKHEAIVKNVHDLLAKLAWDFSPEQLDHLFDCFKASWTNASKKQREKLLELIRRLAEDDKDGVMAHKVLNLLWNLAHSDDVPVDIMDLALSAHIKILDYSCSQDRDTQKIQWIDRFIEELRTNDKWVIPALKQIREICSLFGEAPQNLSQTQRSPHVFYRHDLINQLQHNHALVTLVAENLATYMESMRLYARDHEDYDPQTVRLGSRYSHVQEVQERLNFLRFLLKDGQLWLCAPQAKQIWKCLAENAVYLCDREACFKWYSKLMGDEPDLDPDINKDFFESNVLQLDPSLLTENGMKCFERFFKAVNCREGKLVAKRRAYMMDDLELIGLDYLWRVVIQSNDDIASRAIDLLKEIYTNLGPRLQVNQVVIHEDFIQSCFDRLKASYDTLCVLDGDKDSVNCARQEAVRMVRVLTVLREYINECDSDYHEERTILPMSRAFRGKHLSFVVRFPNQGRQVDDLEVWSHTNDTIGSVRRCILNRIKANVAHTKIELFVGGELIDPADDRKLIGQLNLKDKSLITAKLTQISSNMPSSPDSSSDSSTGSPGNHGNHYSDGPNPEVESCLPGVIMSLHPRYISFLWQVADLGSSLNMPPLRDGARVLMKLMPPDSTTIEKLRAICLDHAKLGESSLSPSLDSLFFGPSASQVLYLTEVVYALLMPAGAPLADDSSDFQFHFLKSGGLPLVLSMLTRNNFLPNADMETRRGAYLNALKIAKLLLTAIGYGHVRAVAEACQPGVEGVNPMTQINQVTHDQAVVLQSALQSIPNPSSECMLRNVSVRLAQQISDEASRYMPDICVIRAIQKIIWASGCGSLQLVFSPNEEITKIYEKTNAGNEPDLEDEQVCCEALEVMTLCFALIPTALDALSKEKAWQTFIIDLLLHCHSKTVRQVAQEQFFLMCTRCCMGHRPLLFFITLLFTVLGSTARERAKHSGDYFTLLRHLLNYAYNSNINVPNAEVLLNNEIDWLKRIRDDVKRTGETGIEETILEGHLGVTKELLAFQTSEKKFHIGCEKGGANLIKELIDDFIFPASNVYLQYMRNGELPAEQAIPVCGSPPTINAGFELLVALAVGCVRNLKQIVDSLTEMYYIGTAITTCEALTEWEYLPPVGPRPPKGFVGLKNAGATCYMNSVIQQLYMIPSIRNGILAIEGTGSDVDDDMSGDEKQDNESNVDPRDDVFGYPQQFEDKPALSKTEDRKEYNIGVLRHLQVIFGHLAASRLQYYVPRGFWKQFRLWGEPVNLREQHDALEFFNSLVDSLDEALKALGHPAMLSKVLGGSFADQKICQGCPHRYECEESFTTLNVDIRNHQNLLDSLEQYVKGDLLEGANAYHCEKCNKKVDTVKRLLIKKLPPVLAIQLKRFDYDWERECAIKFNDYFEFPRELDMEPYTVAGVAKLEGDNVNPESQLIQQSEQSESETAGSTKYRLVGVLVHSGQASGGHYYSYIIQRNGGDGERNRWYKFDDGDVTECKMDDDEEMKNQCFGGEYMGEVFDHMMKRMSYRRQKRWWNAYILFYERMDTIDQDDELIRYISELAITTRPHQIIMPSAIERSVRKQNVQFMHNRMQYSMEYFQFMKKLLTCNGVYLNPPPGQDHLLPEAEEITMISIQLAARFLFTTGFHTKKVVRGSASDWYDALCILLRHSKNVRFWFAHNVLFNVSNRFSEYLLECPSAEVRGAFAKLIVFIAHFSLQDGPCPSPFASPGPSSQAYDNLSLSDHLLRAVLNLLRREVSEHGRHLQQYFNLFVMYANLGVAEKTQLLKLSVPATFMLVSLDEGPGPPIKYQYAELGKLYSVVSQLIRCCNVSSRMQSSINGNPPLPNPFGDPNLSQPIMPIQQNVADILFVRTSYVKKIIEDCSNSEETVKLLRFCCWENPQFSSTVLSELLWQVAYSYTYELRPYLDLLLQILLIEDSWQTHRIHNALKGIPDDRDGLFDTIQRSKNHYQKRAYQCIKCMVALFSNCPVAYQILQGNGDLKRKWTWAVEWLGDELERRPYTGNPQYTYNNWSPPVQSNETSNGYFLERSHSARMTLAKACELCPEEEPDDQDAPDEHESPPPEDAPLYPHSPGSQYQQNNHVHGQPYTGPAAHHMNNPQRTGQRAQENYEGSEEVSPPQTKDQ
Sequence of UniProt O00487 (O00487 whole entry): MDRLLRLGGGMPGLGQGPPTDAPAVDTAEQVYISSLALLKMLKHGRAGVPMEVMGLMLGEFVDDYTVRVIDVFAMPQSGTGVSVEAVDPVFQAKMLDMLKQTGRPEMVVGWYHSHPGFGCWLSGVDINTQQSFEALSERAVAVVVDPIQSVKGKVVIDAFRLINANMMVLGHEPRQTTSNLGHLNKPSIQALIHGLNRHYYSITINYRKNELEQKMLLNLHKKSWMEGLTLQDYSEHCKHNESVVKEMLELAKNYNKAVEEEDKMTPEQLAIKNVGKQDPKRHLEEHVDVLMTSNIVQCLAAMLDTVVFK
Sequence of UniProt P51784 (P51784 whole entry): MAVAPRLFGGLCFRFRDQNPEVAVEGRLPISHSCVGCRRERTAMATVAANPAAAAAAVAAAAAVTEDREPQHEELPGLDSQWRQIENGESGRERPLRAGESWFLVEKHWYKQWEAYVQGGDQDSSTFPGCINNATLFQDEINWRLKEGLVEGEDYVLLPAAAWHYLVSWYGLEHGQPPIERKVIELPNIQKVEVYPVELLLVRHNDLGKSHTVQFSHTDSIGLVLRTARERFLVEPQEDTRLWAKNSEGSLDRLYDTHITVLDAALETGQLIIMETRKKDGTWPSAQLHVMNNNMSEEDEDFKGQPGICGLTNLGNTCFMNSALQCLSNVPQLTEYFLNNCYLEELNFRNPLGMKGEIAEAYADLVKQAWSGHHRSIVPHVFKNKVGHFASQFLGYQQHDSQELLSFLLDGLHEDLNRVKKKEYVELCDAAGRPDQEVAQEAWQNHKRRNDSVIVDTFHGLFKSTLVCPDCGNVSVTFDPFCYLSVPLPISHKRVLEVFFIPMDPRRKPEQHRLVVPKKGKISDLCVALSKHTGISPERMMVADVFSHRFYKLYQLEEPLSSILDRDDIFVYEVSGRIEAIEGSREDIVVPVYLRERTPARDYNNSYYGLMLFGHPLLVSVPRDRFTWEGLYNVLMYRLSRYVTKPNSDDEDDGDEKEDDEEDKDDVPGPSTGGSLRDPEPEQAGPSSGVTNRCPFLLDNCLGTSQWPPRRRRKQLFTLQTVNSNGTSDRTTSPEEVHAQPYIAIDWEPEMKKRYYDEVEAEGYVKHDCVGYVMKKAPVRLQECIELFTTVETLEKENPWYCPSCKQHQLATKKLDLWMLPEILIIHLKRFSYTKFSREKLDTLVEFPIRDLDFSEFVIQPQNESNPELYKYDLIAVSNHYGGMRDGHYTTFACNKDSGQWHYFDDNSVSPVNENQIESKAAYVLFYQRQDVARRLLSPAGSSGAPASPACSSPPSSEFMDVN

CC(=O)Nc1ccc(NC(=O)CCl)cc1
active: [8] -1.31
inactive: [1] -0.118 | [2] -0.167 | [3] -0.353 | [4] 0.016 | [5] -0.228 | [6] -0.811 | [7] -0.0361 | [9] -0.229
